Several values for one entry are separate records, joined by “and”; a condition that tells them apart may be missing. Equal entries are not always repeated. Records with an inconclusive call do not appear. Activity calls are given as the source filed them. Unless noted, calls come from the whole dose curve; as a rule, active = well fitted curve in the direction sought with a large enough effect; inconclusive = small, poorly fitted or top-dose-only effect, or another doubt; inactive = no such curve, though single readings can be large; an effect the other way counts as inactive or inconclusive.
Key:
[1] = qHTS to identify inhibitors of the type 1 interferon - major histocompatibility complex class I in skeletal muscle: primary screen against the NCATS Pharmaceutical Collection (AID 1347407);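 note: luminescence of HiBiT knocked into endogenous HLA-B as interferon-induced MHC class I level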; note: potency is the fitted concentration of half-maximal effect
How it was run: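 Immortalized human myoblasts (C25cl48) with HiBiT knocked into endogenous HLA-B*08:01 were stimulated with 4 ng/ml IFN-beta and treated with compounds (8-point, 1:5, top 46 uM final) for 24 h at 37 C; HiBiT lytic luminescence read.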

[2] = qHTS for inhibitors of adenylyl cyclases using a fission yeast platform: a pilot screen against the NCATS LOPAC library (AID 1347410);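 note: plate controls were DMSO vehicle for no effect and DPI positive control for full effect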
How it was run: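 S. pombe CHP2027 (AC9-GNAS-PDE4D2) carrying a PKA-repressed fbp1-GFP reporter was exposed to LOPAC compounds (final up to 57 µM) for 18 h at 30C in the dark, in EMM with histidine, lysine and uracil; GFP gain-of-signal read by laser scanning cytometry.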

[3] = target: Protein phosphatase 1D (Homo sapiens) (UniProt O15297); assay: RapidFire Mass Spectrometry qHTS Assay for Modulators of WT P53-Induced Phosphatase 1 (WIP1) (AID 1347424);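 note: amount of dephosphorylated VEPPL-S-QETFS peptide product formed by WIP1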; note: potency is the fitted concentration of half-maximal effect
Protein phosphatase 1D (Homo sapiens), sequence (O15297 whole entry, looked up): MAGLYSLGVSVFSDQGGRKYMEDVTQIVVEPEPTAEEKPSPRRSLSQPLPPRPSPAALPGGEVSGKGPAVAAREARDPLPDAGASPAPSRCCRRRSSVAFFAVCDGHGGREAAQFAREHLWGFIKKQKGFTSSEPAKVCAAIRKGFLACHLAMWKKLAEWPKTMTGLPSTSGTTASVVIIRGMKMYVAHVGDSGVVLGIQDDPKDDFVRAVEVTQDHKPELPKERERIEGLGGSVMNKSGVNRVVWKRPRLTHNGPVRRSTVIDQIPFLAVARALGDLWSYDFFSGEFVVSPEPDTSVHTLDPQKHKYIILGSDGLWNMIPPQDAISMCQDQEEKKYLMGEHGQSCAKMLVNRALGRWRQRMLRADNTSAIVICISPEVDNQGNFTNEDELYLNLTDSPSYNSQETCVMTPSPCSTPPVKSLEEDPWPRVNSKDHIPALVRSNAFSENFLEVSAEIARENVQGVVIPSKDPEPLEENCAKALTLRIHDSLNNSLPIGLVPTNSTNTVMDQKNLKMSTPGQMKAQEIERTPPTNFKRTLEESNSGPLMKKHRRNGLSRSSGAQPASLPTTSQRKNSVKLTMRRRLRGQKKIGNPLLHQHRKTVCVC
How it was run: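 WIP1 (10 nM final) was preincubated 1 h at room temperature with compounds in Tris-HCl pH 7.5, 30 mM MgCl2, TCEP, EGTA, BSA; 2 uM VEPPL-pS-QETFS phosphopeptide was added for 5 min, quenched with formic acid, and dephosphorylated product quantified by RapidFire MS.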

[4] = target: Protein phosphatase 1D (Homo sapiens) (UniProt O15297); assay: Rhodamine-PBP qHTS Assay for Modulators of WT P53-Induced Phosphatase 1 (WIP1) (AID 1347425); note: % of control where 0% means no effect
How it was run: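 The read-out is the change in Rhodamine-PBP fluorescence (f1 - f0, ex 525/em 598 nm) as Pi is released, read each minute for 11 min. Final reaction: 5 nM WIP1, 10 uM phosphopeptide VEPPL-pS-QETFS, 10 uM Rh-PBP, 50 mM Tris-HCl pH 7.5, 30 mM MgCl2. Compound was preincubated with enzyme for 1 hour at room temperature.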

[5] = target: Single-stranded DNA cytosine deaminase (Homo sapiens) (UniProt Q9GZX7); assay: Validation qHTS assay for inhibitors of Activation Induced Cytidine Deaminase (AID): AID signal (AID 1347429); note: % is set by controls: 0 for no effect and ±100 for the full control effect
Single-stranded DNA cytosine deaminase (Homo sapiens), sequence (Q9GZX7 whole entry, looked up): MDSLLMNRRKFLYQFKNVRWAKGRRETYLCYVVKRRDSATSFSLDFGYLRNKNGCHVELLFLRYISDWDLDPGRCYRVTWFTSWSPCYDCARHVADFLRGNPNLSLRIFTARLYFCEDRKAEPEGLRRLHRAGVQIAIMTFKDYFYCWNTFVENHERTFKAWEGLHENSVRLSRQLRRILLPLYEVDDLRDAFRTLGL
How it was run: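 AID and UDG were combined and compounds added at final up to 114 uM, then DJC20/DJC23 FRET substrate was added for 4 hr at room temperature. NaOH was then added for 30 min before fluorescence was read at 540/590 nm.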

[6] = Primary qHTS for inhibitors of La Crosse Virus (LACV) - induced cell death in SH-SY5Y cells (AID 1508616); note: potency is the fitted concentration of half-maximal effect
How it was run: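 Luminescent ATP readout (ATPLite 1step, 5 min room temperature) measured rescue from LACV-induced death after 6 days of infection at 0.01 MOI; normalized to infected DMSO wells and uninfected DMSO wells.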

[7] = Primary qHTS for small molecule stabilizers of the endoplasmic reticulum resident proteome: Secreted ER Calcium Modulated Protein (SERCaMP) assay (AID 1508630); note: % is set by controls: 0 for no effect and ±100 for the full control effect
How it was run: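 GLuc-SERCaMP-expressing SH-SY5Y cells, pretreated 16 h with compound, are challenged with thapsigargin to empty ER calcium stores; after 4 h, coelenterazine is added directly to the medium and luminescence is imaged.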

[8] = target: Cytochrome P450 3A4 (Homo sapiens) (UniProt P08684); assay: Cytochrome P450 family 3 subfamily A member 4 (CYP3A4) small molecule antagonists: luciferase qHTS assay (AID 1645841; active = well fitted curve in the direction sought with a large enough effect in the repeat runs; an effect the other way counts as inactive or inconclusive; note: nearly all actives have a fitted effect of over 45% in size)
Cytochrome P450 3A4 (Homo sapiens), sequence (P08684 whole entry, looked up): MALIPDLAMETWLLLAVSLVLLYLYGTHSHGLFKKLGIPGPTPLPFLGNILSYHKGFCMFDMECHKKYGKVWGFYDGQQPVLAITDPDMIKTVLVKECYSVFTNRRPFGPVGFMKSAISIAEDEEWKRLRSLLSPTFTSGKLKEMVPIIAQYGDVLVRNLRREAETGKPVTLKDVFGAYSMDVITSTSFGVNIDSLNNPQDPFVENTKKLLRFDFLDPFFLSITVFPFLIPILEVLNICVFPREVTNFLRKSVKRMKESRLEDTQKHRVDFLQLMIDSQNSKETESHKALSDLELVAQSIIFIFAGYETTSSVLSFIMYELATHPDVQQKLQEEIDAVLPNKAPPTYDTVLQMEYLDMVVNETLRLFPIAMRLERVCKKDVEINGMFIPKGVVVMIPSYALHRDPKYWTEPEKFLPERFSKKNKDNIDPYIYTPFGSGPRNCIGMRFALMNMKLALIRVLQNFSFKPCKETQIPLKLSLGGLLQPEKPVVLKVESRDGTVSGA
How it was run: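 P450-Glo CYP3A4 enzyme with proluciferin substrate was preincubated with DMSO-dissolved compounds for 10 min at room temperature. NADPH regeneration solution started a 1 h reaction. Detection reagent stopped it, and luminescence was read after 20 min.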

[9] = target: Papain (Carica papaya) (UniProt P00784); assay: Primary qHTS assay for inhibitors of the protease papain (AID 1645873);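 note: papain turnover of Z-FR-AMC read as the AMC fluorescence gain over 10 min; series mostly up to about 50 µM; % is set by controls: 0 for no effect and ±100 for the full control effect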
Papain (Carica papaya), sequence (P00784 whole entry, looked up): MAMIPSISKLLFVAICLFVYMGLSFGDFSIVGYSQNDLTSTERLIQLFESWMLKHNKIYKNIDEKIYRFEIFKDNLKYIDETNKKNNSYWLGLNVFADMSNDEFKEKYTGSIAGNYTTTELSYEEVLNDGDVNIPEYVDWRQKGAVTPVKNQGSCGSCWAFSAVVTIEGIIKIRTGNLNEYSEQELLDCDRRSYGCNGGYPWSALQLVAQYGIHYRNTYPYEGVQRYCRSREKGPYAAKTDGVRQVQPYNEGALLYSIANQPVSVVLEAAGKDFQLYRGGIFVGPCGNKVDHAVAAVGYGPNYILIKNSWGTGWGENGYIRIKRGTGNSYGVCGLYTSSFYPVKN

[10] = Validation qHTS assay for inhibitors of Activation Induced Cytidine Deaminase (AID): UDG Counterscreen signal (AID 1347427); note: 0% is about no effect
How it was run: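 Counterscreen read of UDG activity (2 U/mL, 4/3x) in the FRET deamination format with AID (1 uM, 4/3x), DJC20/DJC23 substrates (250 nM, 4x), 4 h at room temperature. NaOH stop, fluorescence at 560 ex/665 em.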

[11] = target: Calcium and integrin-binding protein 1 (Homo sapiens) (UniProt Q99828); assay: Validation qHTS for Identification of Calcium Integrin Binding protein 1 (CIB1) Competitor (AID 1508618); note: % is set by controls: 0 for no effect and ±100 for the full control effect
Calcium and integrin-binding protein 1 (Homo sapiens), sequence (Q99828 whole entry, looked up): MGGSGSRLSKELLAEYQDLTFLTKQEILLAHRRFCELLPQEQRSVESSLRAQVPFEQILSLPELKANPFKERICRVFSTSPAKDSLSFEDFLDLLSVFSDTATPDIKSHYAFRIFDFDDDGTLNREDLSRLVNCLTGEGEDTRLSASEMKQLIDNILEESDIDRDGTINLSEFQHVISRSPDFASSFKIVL
How it was run: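 CIB1-GST (1 uM final) incubated 15 min at room temperature with compounds (up to 114 uM), then FITC-labelled alphaIIb peptide (100 nM) added. FP read (Ex 480/Em 540) after 15 min, pH 7.4 buffer containing 5 mM CaCl2.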

[12] = target: Calcium and integrin-binding protein 1 (Homo sapiens) (UniProt Q99828); assay: Primary qHTS for Identification of Calcium Integrin Binding Protein 1 (CIB1) Competitor (AID 1508620)
How it was run: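 Fluorescence polarization competition: CIB1-GST (1 uM final) preincubated with compound 15 min at room temperature, then FITC-labeled alphaIIb peptide (100 nM final) added for another 15 min. Polarization read at Ex 480/Em 540.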

[13] = target: Cytochrome P450 2D6 (Homo sapiens) (UniProt P10635); assay: Cytochrome P450 family 2 subfamily D member 6 (CYP2D6) small molecule antagonists: luciferase biochemical (cell-free) qHTS assay (AID 1645840; active = well fitted curve in the direction sought with a large enough effect in the repeat runs; an effect the other way counts as inactive or inconclusive; note: nearly all actives have a fitted effect of over 55% in size; note: potency is the fitted concentration of half-maximal effect)
Cytochrome P450 2D6 (Homo sapiens), sequence (P10635 whole entry, looked up): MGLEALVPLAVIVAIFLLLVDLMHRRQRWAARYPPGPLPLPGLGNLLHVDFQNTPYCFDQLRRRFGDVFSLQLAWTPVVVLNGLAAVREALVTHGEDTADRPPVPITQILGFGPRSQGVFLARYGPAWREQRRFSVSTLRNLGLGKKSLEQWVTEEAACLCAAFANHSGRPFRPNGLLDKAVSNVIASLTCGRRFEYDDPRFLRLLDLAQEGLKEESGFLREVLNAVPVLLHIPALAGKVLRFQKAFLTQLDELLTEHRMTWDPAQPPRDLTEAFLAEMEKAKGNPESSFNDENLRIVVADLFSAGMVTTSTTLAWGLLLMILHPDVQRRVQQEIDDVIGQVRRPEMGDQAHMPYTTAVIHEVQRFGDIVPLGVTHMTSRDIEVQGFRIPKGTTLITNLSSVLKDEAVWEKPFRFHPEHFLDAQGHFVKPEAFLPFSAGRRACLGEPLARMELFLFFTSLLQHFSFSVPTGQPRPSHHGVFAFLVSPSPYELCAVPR
How it was run: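 P450-Glo luminescent screen: recombinant CYP2D6 enzyme–proluciferin substrate mix preincubated with compound 10 min at room temperature, then NADPH regeneration added for 1 h at room temperature. Detection reagent added for 20 min; luciferin light read as relative luminescence units.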

[14] = target: Cytochrome P450 2C9 (Homo sapiens) (UniProt P11712); assay: Cytochrome P450 family 2 subfamily C member 9 (CYP2C9) small molecule antagonists: luciferase biochemical (cell-free) qHTS assay (AID 1645842; active = well fitted curve in the direction sought with a large enough effect in the repeat runs; an effect the other way counts as inactive or inconclusive; note: nearly all actives have a fitted effect of over 55% in size; note: potency is the fitted concentration of half-maximal effect)
Cytochrome P450 2C9 (Homo sapiens), sequence (P11712 whole entry, looked up): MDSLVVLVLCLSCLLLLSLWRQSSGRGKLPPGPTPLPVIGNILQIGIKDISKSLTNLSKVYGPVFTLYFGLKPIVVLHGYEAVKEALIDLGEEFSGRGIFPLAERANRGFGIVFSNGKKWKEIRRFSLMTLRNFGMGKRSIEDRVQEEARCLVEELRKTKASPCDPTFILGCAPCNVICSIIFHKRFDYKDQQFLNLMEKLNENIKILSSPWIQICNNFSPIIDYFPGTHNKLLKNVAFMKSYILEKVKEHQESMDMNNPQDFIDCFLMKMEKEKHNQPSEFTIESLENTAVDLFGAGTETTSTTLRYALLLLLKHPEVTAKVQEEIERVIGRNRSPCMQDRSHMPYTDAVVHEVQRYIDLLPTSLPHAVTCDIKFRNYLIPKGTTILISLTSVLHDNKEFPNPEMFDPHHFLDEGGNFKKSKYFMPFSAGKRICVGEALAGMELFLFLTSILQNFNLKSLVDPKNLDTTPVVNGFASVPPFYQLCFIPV
How it was run: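 Luminescence, after 20 min with luciferin detection reagent, reflected CYP2C9 turnover during a 1 h NADPH-driven reaction at 37C. Enzyme-substrate mix contained 0.4% bovine serum albumin and was preincubated with compound 10 min at room temperature.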

[15] = qHTS to identify inhibitors of the type 1 interferon - major histocompatibility complex class I in skeletal muscle: primary screen against the NCATS Mechanism Interrogation Plate v5.0 (MIPE) Libary (AID 1347411);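 note: plate controls were vehicle for no effect and reference inhibitor for full effect; nearly all actives have a fitted effect of over 65% in size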
How it was run: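 Immortalized human C25cl48 myoblasts with HiBit knocked into endogenous HLA-B*08:01 were stimulated with 4.0 ng/ml IFN-beta and exposed to compounds (11-point 1:3 titration, top 46 uM final) for 24 hrs at 37 C; HiBiT lytic luminescence measured.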

[16] = A High-Content qHTS Against Drug Library for the Identification of Small Molecules that Inhibit DYT1 Early Onset Primary Dystonia-Associated Cell Pathology (AID 1645839; calls by dose curve; note: potency is the fitted concentration of half-maximal effect)
How it was run: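 Readout: %pathology, the punctate EGFP-TorsinA distribution from imaging, as the primary channel and cell count as the toxicity counterscreen. HEK293 Flp-In cells expressing delE TorsinA were induced with tetracycline and treated with compound for 48 h.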

[17] = Cell Viability qHTS for small molecule stabilizers of the endoplasmic reticulum resident proteome (AID 1508629); conditions: cell viability counter-screen, 100 nM thapsigargin for final 4 h

O=C1NCN(c2ccccc2)C12CCN(CCCC(c1ccc(F)cc1)c1ccc(F)cc1)CC2
active: Potency [1] 18.7 µM
inactive: outcome [2] | Potency [3] | outcome [4] | Potency [5] | Potency [6] | Potency [7] | outcome [8] | Potency [9]

COCC(=O)O[C@]1(CCN(C)CCCc2nc3ccccc3[nH]2)CCc2cc(F)ccc2[C@@H]1C(C)C
inactive: outcome [2] | Potency [3] | outcome [4] | outcome [10] | Potency [5] | Potency [6] | outcome [11] | Potency [12] | Potency [14]
active: Potency [13] 0.049 µM

CCCCCN(CCCCC)C(=O)C(CCC(=O)O)NC(=O)c1ccc(Cl)c(Cl)c1 (centres undefined)
active: Potency [14] 1.38 µM
inactive: Potency [1] | outcome [2] | Potency [3] | outcome [10] | Potency [5] | Potency [6] | Potency [12] | Potency [7]

C[C@]12C=CC(=O)C=C1CC[C@H]1[C@@H]3C[C@@H](O)[C@](O)(C(=O)CO)[C@@]3(C)C[C@H](O)[C@@]12F
inactive: outcome [2] | Potency [3] | outcome [4] | outcome [10] | Potency [5] | Potency [6] | Potency [7] | Potency [13] | Potency [14] | Potency [9]

Cc1cc(C)c(/C=C2\C(=O)Nc3ccccc32)[nH]1
active: Potency [14] 9.77 µM
inactive: outcome [2] | Potency [15] | Potency [3] | outcome [4] | Potency [6] | Potency [12] | Potency [16] | Potency [9]

COc1cc(C(=O)OCCCN2CCCN(CCCOC(=O)c3cc(OC)c(OC)c(OC)c3)CC2)cc(OC)c1OC
inactive: outcome [2] | Potency [3] | Potency [6] | outcome [11] | Potency [12] | max response [17] -32.9% | Potency [9]

CCN(CC)CCNC(=O)c1ccc(NC(C)=O)cc1
inactive: outcome [2] | Potency [3] | outcome [4] | outcome [10] | Potency [5] | Potency [6] | outcome [11] | Potency [12] | Potency [14] | Potency [9]

O=C(CCNNC(=O)c1ccncc1)NCc1ccccc1
inactive: outcome [2] | Potency [3] | outcome [4] | outcome [10] | Potency [5] | Potency [6] | outcome [11] | Potency [12] | Potency [7] | Potency [9]
active: Potency [13] 15.5 µM | Potency [14] 5.49 µM

CC(C)NCC(O)c1cc(O)cc(O)c1 (centres undefined)
inactive: outcome [2] | Potency [3] | outcome [4] | outcome [10] | Potency [6] | outcome [11] | Potency [7] | Potency [16] | Potency [14] | Potency [9]

COc1cc2c(cc1OC)-c1cc(=Nc3c(C)cc(C)cc3C)n(C)c(=O)n1CC2
inactive: outcome [2] | Potency [3] | outcome [4] | outcome [10] | Potency [5] | Potency [6] | outcome [11] | Potency [12]
active: Potency [13] 12.3 µM | Potency [14] 0.49 µM

CC(C)(C)c1ccc(C(=O)CCCN2CCC(OC(c3ccccc3)c3ccccc3)CC2)cc1
inactive: outcome [2] | Potency [3] | outcome [4] | outcome [10] | Potency [5] | Potency [6] | outcome [11] | Potency [12] | Potency [7] | Potency [9]

CCCCOCCOCCOCc1cc2c(cc1CCC)OCO2
active: Potency [13] 1.56 µM and 1.74 µM | Potency [14] 340 nM and 123 nM
inactive: Potency [1] | Potency [3] | outcome [4] | Potency [6] | Potency [12] | Potency [7] | Potency [16]

CN/C(=C\[N+](=O)[O-])NCCSCc1ccc(CN(C)C)o1
inactive: outcome [2] | Potency [3] | outcome [4] | outcome [10] | Potency [5] | Potency [6] | outcome [11] | Potency [12] | Potency [16] | Potency [14]
active: Potency [13] 15.5 µM

Cc1ccc(Cl)c(Nc2ccccc2C(=O)O)c1Cl
active: Potency [3] 17.8 µM
inactive: outcome [2] | outcome [10] | Potency [5] | Potency [6] | Potency [12] | Potency [7]

COC(=O)C1=C(C)NC(C)=C(C(=O)OC(C)(C)CN(C)CCC(c2ccccc2)c2ccccc2)C1c1cccc([N+](=O)[O-])c1 (centres undefined)
active: Potency [16] 10 µM | Potency [14] 1.95 µM
inactive: outcome [2] | Potency [3] | outcome [4] | Potency [5] | Potency [6] | outcome [11] | Potency [12] | Potency [9]

Fc1ccc(C(c2ccc(F)cc2)N2CCN(C/C=C/c3ccccc3)CC2)cc1
inactive: outcome [2] | Potency [3] | outcome [4] | outcome [10] | Potency [5] | Potency [6] | outcome [11] | Potency [12] | Potency [9]
active: Potency [16] 12.6 µM | Potency [14] 7.76 µM

Cc1nnc(SCC2=C(C(=O)O)N3C(=O)[C@@H](NC(=O)Cn4cnnn4)[C@H]3SC2)s1
inactive: outcome [2] | Potency [3] | outcome [4] | Potency [6] | Potency [14] | Potency [9]

C[C@H](CS)C(=O)N1CCC[C@H]1C(=O)O
inactive: outcome [2] | Potency [3] | outcome [4] | Potency [6] | Potency [16] | Potency [13] | Potency [14]

Nc1ncn([C@@H]2O[C@H](CO)[C@@H](O)[C@H]2O)c(=O)n1
active: Potency [6] 1.12 µM
inactive: outcome [2] | Potency [3] | outcome [4] | outcome [10] | outcome [11] | Potency [12] | Potency [7] | outcome [8] | Potency [14] | Potency [9]

N[C@@H](COP(=O)(O)O)C(=O)O
inactive: outcome [2] | Potency [3] | outcome [10] | Potency [6] | outcome [11] | Potency [12] | Potency [7] | Potency [13] | outcome [8] | Potency [14] | Potency [9]

Cc1ccc(/C(=C\CN2CCCC2)c2ccccn2)cc1
inactive: Potency [3] | outcome [4] | outcome [10] | Potency [5] | Potency [6] | outcome [11] | Potency [12] | Potency [14] | Potency [9]

COC(=O)C1=C(C)NC(C)=C(C(=O)OCCN(C)Cc2ccccc2)C1c1cccc([N+](=O)[O-])c1 (centres undefined)
inactive: Potency [1] | outcome [2] | Potency [3] | Potency [5] | Potency [6] | Potency [12] | Potency [9]

NS(=O)(=O)c1cc2c(cc1Cl)NC(C1CC3C=CC1C3)NS2(=O)=O (centres undefined)
inactive: outcome [2] | Potency [3] | outcome [4] | Potency [6] | outcome [11] | Potency [12] | Potency [7] | Potency [16] | Potency [9]

— PubChem BioAssay (NCATS)
